The campaign covered roughly 1,500 compounds. About 920 (61%) were called active. No rule for the calls is given here. So high a share suggests a set chosen from earlier hits. The list shows a part of the results. Results with a measured potency or affinity are listed apart.

The nature of this assay: Vero 76 cell cytotoxicity, dose response, cytotoxicity control for VEEV inhibitor project (AID 588719). To be noted: Vero 76 cells viability, cytotoxicity counter-screen; series mostly up to 25 µM. (In general: Counterscreens check selectivity or assay interference.)
Take `CCN1CCC(CNCc2cn(-c3ccc(OC)cc3)nc2-c2ccccc2Cl)C1` (centres undefined): the compound was classed as inactive.

`Nc1ncnc(N2CCOCC2)n1`: the call was inactive. With `O=C(COC(=O)c1ccc(O)cc1O)Nc1ccc2ccccc2c1` the entry was “inactive”; with `CCOC(=O)C1(CCC(=O)OCc2ccccc2)CCCCC1=O` (centres undefined), “inactive”; with `CCC(CC)N1CCN(Cc2nc3ccc([N+](=O)[O-])cc3c(=O)n2-c2ccccc2F)CC1`, “inactive”. With `OCCCNc1cc(-c2ccccc2)nc2cc(-c3ccc(F)cc3)nn12` the entry was “inactive”; with `Cc1ccc(C)c(C2=NNC(=O)CC2)c1`, “inactive”. With `COc1cc2nc(N3CCNCC3)nc(N)c2cc1OC` the entry was “inactive”; with `Cc1cccc(C(=O)OCC(=O)N2CCN(C(=O)c3ccco3)CC2)c1O`, “inactive”; with `CC(C)Oc1ccc(C(=O)CCN2CCOCC2)cc1`, “inactive”. Turning to `COc1ccc(C(C)=NOC(=O)c2c(-c3ccccc3Cl)noc2C)cc1CN1CCOCC1`, the outcome was inactive. With `OCC[n+]1c2ccccc2nc2ccc(N3CCOCC3)cc21` the entry was “inactive”; with `Cc1c(C(O)CN2CCN(Cc3ccc4c(c3)OCO4)CC2)c2ccccc2n1C` (centres undefined), “inactive”; with `Brc1ccc2[nH]c3c(c2c1)CCC3`, “inactive”. With `Cc1onc(-c2ccccc2)c1C(=O)NCc1ccc(F)cc1` the entry was “inactive”. With `Cc1ccc(C)c(CN2CCC(CNC(=O)Nc3ccc(Br)cc3F)CC2)c1` the entry was “inactive”; with `O=C1c2cc([N+](=O)[O-])cc3cc([N+](=O)[O-])cc(c23)C(=O)N1c1ccccn1`, “inactive”; with `CC(C)Cc1ccc(CN2CCCC(NC(=O)c3cccc(-n4cnnc4)c3)C2)cc1` (centres undefined), “inactive”. On to `Nc1nc(C2CC2)c(Sc2sc(N)nc2C2CC2)s1`, for which the compound was classed as inactive. As for `COc1ccc(C[C@H]2CN3C(=NC[C@H]3C)N2CCNC(=O)CCC2CCCCC2)cc1`, the result was inactive. For `O[C@H]1C[C@H](c2ccc(Cl)cc2)N(CC2CCCCC2)C[C@@H]1n1cc(-c2ccc(F)cc2)nn1` the value was “inactive”; for `CCOC(=O)C1=C(NC(=S)NC(=O)c2ccccc2)c2ccccc2CC1(C)C`, “inactive”; for `Cc1sc(NC(=S)NC(=O)c2ccc(C(C)(C)C)cc2)c(C#N)c1C`, “inactive”. Regarding `CC(C)(C)c1ccc(C(=O)NC(=S)Nc2sc3c(c2C#N)CCC3)cc1`, the outcome was inactive. For `Cc1ccc(NC(=S)NNC(=S)Nc2cccc(C(F)(F)F)c2)cc1` the value was “inactive”; for `ClCCn1cnc2c(SCc3ccccc3Cl)ncnc21`, “inactive”; for `Cc1cccc2sc(N(CCCN(C)C)C(=O)c3ccc4ncsc4c3)nc12`, “inactive”. For the compound `CC1SCC(NC(=O)c2ccc(Cl)cc2)CS1` (centres undefined), the compound was called inactive. For `Cc1cccc2c1NC1(CCCC1)CC2C` (centres undefined), the compound was classed as inactive.

Take `C/C(CCC12CC3CC(CC(C3)C1)C2)=N\NC(N)=S`: the call was inactive.

Regarding `CC(=O)NNc1cc(C)nc(N)n1`, the outcome was inactive. With `Cc1ccc(Cc2c(-c3ccc(C)cc3)nc3c4ccccc4ccn23)cc1` the entry was “inactive”; with `COCCn1c(SC(C)C(=O)Nc2ncc(Cl)cc2Cl)nc2ccccc21` (centres undefined), “inactive”; with `Cc1cc(SC(C)C(=O)Nc2ncc(Cl)cc2Cl)nc2ccccc12` (centres undefined), “inactive”. For `O=C(CCCCN1CCCCC1)c1ccc2c(c1)Cc1ccccc1-2` the value was “inactive”; for `CCOC(=O)c1ccc(NC(=S)N(CCN(C)C)Cc2cccs2)cc1`, “inactive”; for `CCc1ccccc1Nc1nc(N)nc(COC(=O)c2cccn2C)n1`, “inactive”.

For `COc1ccc(Nc2ccccc2N)cc1`, the result was inactive. For `COc1ccc(OC)c(Nc2nc(NCCC(C)C)nc(N)c2[N+](=O)[O-])c1` the value was “inactive”; for `CCc1ccccc1Nc1nc(N)nc(COC(=O)CCC(=O)c2ccc(F)cc2)n1`, “inactive”; for `CCOC(=O)c1c(S(=O)(=O)N2CCC(C)CC2)c(C)n(C)c1C`, “inactive”. Consider `Cn1c(SCC(=O)c2ccccc2)nnc1-c1ccccn1`, for which the compound was classed as inactive. With `O=C(Nc1ccccc1)N1CCN(C2c3ccccc3-c3ccccc32)CC1` the entry was “inactive”; with `CCc1cc(C(=O)c2ccc(OC)cc2)c(NC(=O)CN2CCN(C)CC2)s1`, “inactive”; with `Cc1ccc(-c2nc(CCN3C(=O)c4ccccc4C3=O)cs2)cc1`, “inactive”. For `CC(=O)N1CCC(C(=O)Nc2cc(S(=O)(=O)N3CCCCC3)ccc2C)CC1` the value was “inactive”.

Regarding `CCN(CC)c1ccc(S(=O)(=O)N2CCOCC2)cc1NC(=O)COC(=O)/C=C/c1ccc(C)o1`, the result was inactive. With `COCOCCn1cc(CN2CCS(=O)(=O)N(Cc3ccc(-c4ccc(F)nc4)cc3)C(CC(C)C)C2=O)nn1` (centres undefined) the entry was “inactive”. As for `CN1CCN(c2ccc(-c3cccc(NC(=O)COc4ccc(Cl)cc4Cl)c3)nn2)CC1`, the result was inactive.

As for `Cc1ccc(C(C[N+](=O)[O-])Sc2ccc(N)cc2)cc1` (centres undefined), the result was inactive. For `COc1ccc(CCNc2cc(C)nc3c(-c4ccccc4)cnn23)cc1OC` the value was “inactive”; for `CCOC(=O)C1CCN(C(c2ccccn2)c2c(C)[nH]c3ccccc23)CC1` (centres undefined), “inactive”; for `O=c1[nH]c(-c2ccccn2)nc2sc(-c3ccccc3)cc12`, “inactive”. Turning to `C=CCn1c(SCC(=O)c2cccs2)nc2sc(C)c(C)c2c1=O`, the compound was called inactive.

For the compound `Cn1c(=O)c2[nH]c(CSCc3ccccc3)nc2n(C)c1=O`, the call was inactive. With `Cc1ccc(CNc2ccc(O)cc2)cc1` the entry was “inactive”. For `CN1C/C(=C\c2ccc(N3CCOCC3)cc2)C(=O)/C(=C/c2ccc(N3CCOCC3)cc2)C1` the value was “inactive”; for `O=C(/C=C/c1ccc2c(c1)OCO2)c1ccccn1`, “inactive”.

Consider `Nc1cnn(C2OC(CO)C(O)C2O)c(=O)n1` (centres undefined), for which the compound was called inactive.

Regarding `Cc1ccccc1Oc1ccc2c(c1)[C@@H]1C[C@H](N(C)C(=O)c3ccco3)[C@H]([C@H](C)O)C(=O)N1CC2`, the outcome was inactive.

Turning to `CCOc1ccc(-c2c(C(=O)N/N=C(\C)c3cccs3)nnn2-c2nonc2N)cc1`, the compound was classed as inactive. With `CCOC(=O)c1oc2ccc(Br)cc2c1NC(=O)CN1CCN(C)CC1`, the compound was called inactive.

Consider `Cc1nn(CC(=O)Nc2nccs2)c(C)c1[N+](=O)[O-]`, for which the call was inactive. Take `O=C1CCCCC1Nc1ccc2ccccc2c1` (centres undefined): the compound was classed as inactive.

For `CC(C)(C)C1CCC(=NNc2ccc(S(N)(=O)=O)cc2[N+](=O)[O-])CC1` (centres undefined), the compound was called inactive. In the case of `NC(=S)N/N=C/c1ccc(-c2ccc(SC(F)F)cc2)o1`, the compound was classed as inactive. For `CCN(CC)CCCNC(=O)c1ccc2c(Cl)c3c(nc2c1)CCCC3` the value was “inactive”. Consider `CCN1CCN(CCCNC(=O)c2cc3c(s2)-c2ccccc2OC3)CC1`, for which the call was inactive.

On to `CN1CCN(NC(=O)c2cc(-c3cccc(Cl)c3)nc3ccccc23)CC1`, for which the call was inactive.

`O=C1CC(/C=C/c2ccc(Cl)cc2)=Nc2ccccc2N1`: the compound was classed as inactive.

As for `CCOC(=O)c1c(CN2CCOCC2)n(-c2ccccc2)c2ccc(O)cc12`, the compound was classed as inactive.

For the compound `O=C(NC1CCCCC1)c1ccc2ccccc2c1O`, the compound was classed as inactive. For `CC(C)/C(C=O)=C(/NC1CCCCC1)c1ccccc1` the value was “inactive”; for `CN1c2ccccc2C(C)(C)C12CC(c1ccc(S(=O)(=O)N3CCCCC3)cc1)=NO2` (centres undefined), “inactive”. For `COc1ccc(OC)c2cc3ccccc3cc12` the value was “inactive”. With `O=C(O)CCc1ccc(-c2ccccc2)n1-c1ccc(C(=O)O)cc1` the entry was “inactive”. Turning to `COc1cccc(C#Cc2ccc3c(c2)O[C@H](CN(C)C)[C@@H](C)CN([C@@H](C)CO)S3(=O)=O)c1`, the compound was classed as inactive. In the case of `O=C(Cc1n[nH]c(=O)c2ccccc12)OCc1c(Cl)cccc1Cl`, the compound was called inactive.

For the compound `CC(=O)c1c(O)c(C)c(O)c2c1OC1=Cc3c(c(C)nn3C)C(=O)C12C` (centres undefined), the compound was classed as inactive. Regarding `Cc1onc(-c2ccc(Cl)cc2Cl)c1-c1csc(N/N=C/c2ccccc2Cl)n1`, the compound was called inactive. In the case of `Cc1cccc(NC(=O)CSc2cc(C)c(C#N)c3nc4ccccc4n23)c1`, the compound was called inactive. With `CN(C)CCNC(=O)c1cc2sc3ccccc3c2s1`, the outcome was inactive.

`C(=N\Nc1nncc2ccccc12)/c1ccccc1`: the compound was classed as inactive.

Regarding `Cc1ccc2c(Cl)cc(Cl)c(O)c2n1`, the compound was classed as inactive. Regarding `CCOC(=O)c1c(-c2cccc3ccccc23)csc1NC(=O)C1C2CCC(O2)C1C(=O)O` (centres undefined), the compound was classed as inactive.

In the case of `CN(C)S(=O)(=O)c1cccc(C(=O)Nc2ccccc2C(=O)NC2CC2)c1`, the compound was classed as inactive.

Consider `CC(C)c1ccc(N=Cc2c(O)n(C3CC3)c(=S)[nH]c2=O)cc1`, for which the result was inactive. For `CCOC(=O)CCCc1ccc(/C(C)=N/NC(N)=S)cc1`, the call was inactive. For `CC(Sc1ccc(S(=O)(=O)N2CCOCC2)cn1)c1ccccc1Cl` (centres undefined) the value was “inactive”. With `CC(C)(C)c1cc[n+](C2=C([O-])c3ccccc3C(=O)/C2=N\S(=O)(=O)c2cccs2)cc1` the entry was “inactive”; with `Cc1ccccc1NS(=O)(=O)c1ccc(C(=O)NCc2ccccc2CN2CCCC2)cc1`, “inactive”.

With `O=C(CCCOc1ccc(Cl)cc1Cl)Nc1ccccc1C(=O)O`, the compound was classed as inactive. With `O=C(Oc1oc(-c2ccco2)nc1C=Nc1ccc(Cl)cc1)c1ccco1`, the result was inactive.

Take `CC1(C)Nc2ccccc2C(=O)N1c1ccc(Br)cc1`: the compound was classed as inactive.

As to `COc1ccc(C/C(N)=N/OC(=O)c2cccs2)cc1`, the compound was called inactive.

On to `Cc1cc(O)c(-c2cc(C(=O)NCCc3ccc(S(N)(=O)=O)cc3)[nH]n2)cc1C`, for which the compound was classed as inactive. Turning to `NNC(=O)C1CCN(S(=O)(=O)c2ccc(Cl)cc2)CC1`, the result was inactive. As to `Cc1cc(C)c2c(=O)n(CC(=O)NC3CCCC3)sc2n1`, the outcome was inactive. For `Cc1cc(NC(=O)COC(=O)c2c(Cl)cccc2Cl)no1` the value was “inactive”; for `COc1ccc(-c2cc(C(=O)Nc3c(C)n(C)n(-c4ccccc4)c3=O)c3ccccc3n2)c(OC)c1`, “inactive”.

For `COc1ccccc1/C=C/C(=O)c1ccccc1`, the compound was classed as inactive. For the compound `COc1ccc(C)c2sc(N(CCCN(C)C)C(=O)c3ccc4c(c3)OCCO4)nc12`, the call was inactive. For `COC(=O)CCC1(C(N)=O)CCC(=O)c2ccccc21` (centres undefined), the call was inactive.

With `CC1(C)Cc2c(sc(NC(=O)COc3cccc4ccccc34)c2C#N)C(C)(C)N1`, the compound was classed as inactive.

Regarding `OCCCNc1cc(-c2ccnc(Nc3cccc(Cl)c3)n2)ccn1`, the result was inactive. As to `CCCC(C)NC(=O)c1ccccc1SC` (centres undefined), the call was inactive. With `CC1(C)CCCN(Cc2c(O)ccc3c(=O)c(-c4nc5ccccc5s4)c(N)oc23)C1` the entry was “inactive”. For `CCOC(=O)C1=NNC(=O)C1` the value was “inactive”. For `O=C(Nc1ccc(Cl)c(Cl)c1)Nc1ccccc1C(=O)O` the value was “inactive”.
